Consider seven compounds from PubChem BioAssay (Tox21).

A short description of test [1]: Nuclear factor erythroid 2-related factor 2/antioxidant responsive element (Nrf2/ARE) small molecule agonists: qHTS cell viability counter screen in human keratinocytes (AID 1919968; active = well fitted curve in the direction sought with a large enough effect in the repeat runs; an effect the other way counts as inactive or inconclusive; note: nearly all actives have a fitted effect of over 55% in size; note: potency is the fitted concentration of half-maximal effect). The gist of the method:
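KeratinoSens cells (HaCaT keratinocytes stably carrying an ARE-luciferase reporter) were seeded at 1,500 cells/well and rested 5 h at 37 C/5% CO2. They were then exposed to compounds in DMSO for 23 h. Viability was read by CellTiter-Fluor fluorescence after 1 h.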
Background: In qHTS, concentration-response curves come from the screen itself.

The nature of test [2]: Nuclear factor erythroid 2-related factor 2/antioxidant responsive element (Nrf2/ARE) small molecule agonists: luciferase reporter gene qHTS assay in human keratinocytes (AID 1919969). Note: nearly all actives have a fitted effect of over 35% in size.
For test [3], the target named is Gonadotropin-releasing hormone receptor (Homo sapiens) (UniProt P30968). Put plainly: Human gonadotropin-releasing hormone receptor (GnRHR) small molecule agonists, calcium flux assay in GnRHR-HEK293 cells (AID 1920063). Note: nearly all actives have a fitted effect of over 35% in size. An outline of the steps:
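HEK293 cells stably expressing human GnRHR were plated 18 h at 37 °C, loaded with calcium dye 1 h at 37 °C, then given compound in agonist mode; fluorescence (Ex/Em 480/540) read kinetically for 3 min at 1 s intervals.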
(In general: Calcium flux is commonly read through the fluorescence of an indicator in the cells.)

Test [4] has as its target KiSS-1 receptor (Homo sapiens) (UniProt Q969F8). Put plainly: Human kisspeptin (KISS1R) small molecule agonists, calcium flux assay in KISS1R-HEK293 cells (AID 1920064; active = well fitted curve in the direction sought with a large enough effect in the repeat runs; an effect the other way counts as inactive or inconclusive). The gist of the method:
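HEK293 cells stably expressing human KISS1R were plated 18 h at 37 °C, loaded with calcium dye for 1 h at 37 °C, then given compound by pin tool. Fluorescence (Ex/Em 480/540) was read kinetically for 3 min.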

Test [5] in a line: G protein-coupled receptor (GPCR) small molecule agonists, calcium flux assay: HEK293 wild type cell line counter screen (AID 1920065). The gist of the method: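 Cells were plated and cultured 18 h at 37 C/5% CO2, then loaded with calcium dye for 1 h at 37 C. Compounds in DMSO were pin-transferred in agonist mode, and fluorescence (Ex/Em 480/540) was read kinetically for 3 min at 1 s intervals.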

A short description of test [6]: p53 small molecule agonists, cell-based qHTS assay with human liver microsomes (AID 1963577).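 Note: p53 response element beta-lactamase reporter cells with liver microsomes plus NADPH.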 The gist of the method:
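In this qHTS, p53 response-element beta-lactamase cells receive test compound together with a microsome/NADPH activating system (0.5 mg/mL final each) and are incubated 16 h at 37 C before LiveBLAzer fluorescence detection.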

Test [7] can be described thus: p53 small molecule agonists, cell-based qHTS assay with rat liver microsomes (AID 1963578). The gist of the method: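 Agonist mode in p53RE-bla reporter cells, with compounds co-incubated 16 h at 37 C alongside 0.5 mg/mL rat liver microsomes and 0.5 mg/mL NADPH (final), followed by a 2 h LiveBLAzer detection step.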
The nature of test [8]: p53 small molecule agonists, cell-based qHTS assay with human liver microsomes: qHTS cell viability counter screen (AID 1963579). Note: nearly all actives have a fitted effect of over 45% in size. An outline of the steps:
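Metabolically activated exposure: compounds, human liver microsomes and NADPH (0.5 mg/mL final apiece) were added to p53RE-bla cells seeded 5 h earlier, left 16 h at 37 C, and then assessed for viability by CellTiter-Glo luminescence.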

Test [9] in a line: p53 small molecule agonists, cell-based qHTS assay with rat liver microsomes: qHTS cell viability counter screen (AID 1963580). Note: nearly all actives have a fitted effect of over 45% in size. An outline of the steps:
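p53RE-bla HCT-116 cells were exposed 16 h at 37 C to compounds with rat liver microsomes (0.5 mg/mL) and NADPH (0.5 mg/mL). Viability was measured in the same wells as ATP content by CellTiter-Glo luminescence.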

Test [10] can be described thus: p53 small molecule agonists, cell-based qHTS assay: qHTS cell viability counter screen (AID 1963581). Note: nearly all actives have a fitted effect of over 45% in size. An outline of the steps: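 p53RE-bla HCT-116 cells were exposed to compounds for 16 h at 37 C; after the beta-lactamase FRET read in the same wells, CellTiter-Glo was added and luminescence (intracellular ATP) read after 30 min at room temperature.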
Test [11] can be described thus: p53 small molecule agonists, cell-based qHTS assay (AID 1963582; active = well fitted activation curve with a large enough effect in the signal ratio in the repeat runs, not every such curve was filed as active; the % refers to the signal ratio). The gist of the method: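 p53RE-bla beta-lactamase reporter cells rested 5 h at 37 C/5% CO2, then received compounds in DMSO by pin transfer and were incubated 16 h at 37 C. LiveBLAzer B/G FRET substrate was loaded for 2 h at room temperature before fluorescence reading.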
For test [12], the target named is 5-hydroxytryptamine receptor 2A (Homo sapiens) (UniProt P28223). Put plainly: 5-hydroxytryptamine receptor 2A (HTR2A) small molecule antagonists, cell-based qHTS assay (AID 1963586). Note: nearly all actives have a fitted effect of over 45% in size. The gist of the method: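 Antagonist-mode intracellular calcium assay: DOI (4 nM) added after 5 min compound pre-incubation at room temperature to dye-loaded HTR2A-CHO cells. Fluorescence followed for 3 min, sampled every second.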
Sequence of 5-hydroxytryptamine receptor 2A (Homo sapiens) (P28223 whole entry, looked up): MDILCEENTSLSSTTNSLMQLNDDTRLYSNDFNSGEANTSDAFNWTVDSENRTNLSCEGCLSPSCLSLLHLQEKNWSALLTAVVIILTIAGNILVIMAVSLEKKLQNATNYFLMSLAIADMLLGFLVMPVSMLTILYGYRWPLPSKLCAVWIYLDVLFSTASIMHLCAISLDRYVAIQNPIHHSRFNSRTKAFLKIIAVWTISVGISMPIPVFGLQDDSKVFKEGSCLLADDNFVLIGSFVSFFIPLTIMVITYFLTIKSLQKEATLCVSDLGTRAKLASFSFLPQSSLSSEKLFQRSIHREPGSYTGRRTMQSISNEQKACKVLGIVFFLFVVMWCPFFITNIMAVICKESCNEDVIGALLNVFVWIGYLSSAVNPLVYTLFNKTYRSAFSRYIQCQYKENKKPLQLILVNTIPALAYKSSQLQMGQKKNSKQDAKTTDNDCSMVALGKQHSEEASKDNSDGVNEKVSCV

For test [13] the target is unchanged. Briefly: 5-hydroxytryptamine receptor 2A (HTR2A) small molecule agonists, cell-based qHTS assay (AID 1963587). Note: nearly all actives have a fitted effect of over 30% in size. An outline of the steps:
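CHO cells stably expressing human HTR2A, plated 18 h, loaded with calcium dye 1 h at 37 C. Agonist mode: compounds added and intracellular calcium fluorescence recorded kinetically for 2 min at 1 sec intervals.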

Test [14] has as its target Muscarinic acetylcholine receptor M1 (Homo sapiens) (UniProt P11229). Briefly: Cholinergic receptor muscarinic 1 (CHRM1) small molecule antagonists, cell-based qHTS assay (AID 1963588). Note: nearly all actives have a fitted effect of over 40% in size. The gist of the method: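 CHRM1-CHO calcium-flux assay, antagonist mode. Cells were seeded 18 h, dye-loaded 1 h at 37 C and given compound for 5 min at RT, then acetylcholine was added at 50nM. FDSS fluorescence was read 3 min; 15 concentrations, three runs.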

The target is the same in test [15]. Briefly: Cholinergic receptor muscarinic 1 (CHRM1) small molecule agonists, cell-based qHTS assay (AID 1963589). Note: nearly all actives have a fitted effect of over 35% in size. An outline of the steps: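 CHO cells stably expressing human CHRM1, seeded 18 h at 37 C/5% CO2, dye-loaded 1 h at 37 C, then given compound in agonist mode; intracellular calcium fluorescence read kinetically at 1 s intervals. Fifteen concentrations, three independent runs.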

The nature of test [16]: cAMP Responsive Elements (CRE) small molecule agonists, cell-based qHTS assay (AID 1963590). An outline of the steps: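 CRE-bla HEK 293T cells in DMEM with 10% dialyzed FBS, NEAA, pyruvate and 25 mM HEPES were plated 18 h at 37 C/5% CO2, then exposed to compounds in DMSO for 3 h before LiveBLAzer B/G FRET substrate addition.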
Test [17] in a line: cAMP Responsive Elements (CRE) small molecule antagonists, cell-based qHTS assay (AID 1963591; active = well fitted inhibition curve with a large enough effect in the signal ratio in the repeat runs, not every such curve was filed as active; the % refers to the signal ratio). An outline of the steps: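 CRE-bla HEK293T cells were plated 18 h at 37 °C/5% CO2, pinned with compound in DMSO, then stimulated with NKH477 at 0.25 uM final for 3 h. LiveBLAzer B/G FRET substrate was added and plates incubated 2 h at room temperature.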
Test [18] concerns the target Beta-2 adrenergic receptor (Homo sapiens) (UniProt P07550). Briefly: Adrenergic beta2 receptor (ADRB2) small molecule antagonists, cell-based qHTS assay (AID 1963592). Note: series mostly up to about 92 µM; nearly all actives have a fitted effect of over 50% in size. An outline of the steps:
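Cells (CHO, stable ADRB2 overexpression) incubated 18-20hr at 37C; compounds added from DMSO; agonist mix (1nM isoproterenol, 100uM IBMX, 25uM Ro-20-1724) added; 0.5hr RT; d2-cAMP and anti-cAMP-cryptate added; 1hr RT; 665/615 nm read.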

Test [19] has the same target. Put plainly: Adrenergic beta2 receptor (ADRB2) small molecule agonists, cell-based qHTS assay (AID 1963593).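 Note: CHO cells stably overexpressing human ADRB2.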 An outline of the steps: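 CHO cells stably over-expressing ADRB2 were plated overnight at 37C, then dosed with compounds plus a stimulation mix containing 100uM IBMX and 25uM Ro-20-1724 for 0.5hr at room temperature. cAMP was measured by HTRF competition, 1hr.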

Test [20] deals with D(2) dopamine receptor (Homo sapiens) (UniProt P14416). Briefly: Dopamine D2 receptor (DRD2) small molecule agonists, cell-based qHTS assay (AID 1963594). Note: nearly all actives have a fitted effect of over 35% in size. The gist of the method:
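HEK293 cells stably expressing human DRD2, pre-treated with PDE inhibitor Ro20-1724 (0.1 mM final) and compound 10 min at room temperature, then stimulated with NKH477 (200nM […]) for 30 min. cAMP read by HTRF (665/620 nm).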

Unmarked numbers belong to inactive results. Records with an inconclusive call do not appear. Calls of active or inactive are those of the source. Unless noted, calls come from the whole dose curve.

Sequence of Muscarinic acetylcholine receptor M1 (Homo sapiens) (P11229 whole entry, looked up): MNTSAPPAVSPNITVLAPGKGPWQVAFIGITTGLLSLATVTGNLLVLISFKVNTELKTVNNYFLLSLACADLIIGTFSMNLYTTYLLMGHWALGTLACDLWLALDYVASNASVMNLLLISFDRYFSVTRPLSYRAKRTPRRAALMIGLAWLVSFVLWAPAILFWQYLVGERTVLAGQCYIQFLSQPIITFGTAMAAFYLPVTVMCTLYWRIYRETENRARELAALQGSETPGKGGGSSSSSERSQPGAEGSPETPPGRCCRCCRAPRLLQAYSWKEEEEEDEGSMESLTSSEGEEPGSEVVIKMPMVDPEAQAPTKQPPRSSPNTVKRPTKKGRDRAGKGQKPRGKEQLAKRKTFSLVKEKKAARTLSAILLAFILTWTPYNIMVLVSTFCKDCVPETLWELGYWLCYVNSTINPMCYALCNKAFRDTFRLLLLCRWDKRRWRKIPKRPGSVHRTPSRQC
Sequence of Gonadotropin-releasing hormone receptor (Homo sapiens) (P30968 whole entry, looked up): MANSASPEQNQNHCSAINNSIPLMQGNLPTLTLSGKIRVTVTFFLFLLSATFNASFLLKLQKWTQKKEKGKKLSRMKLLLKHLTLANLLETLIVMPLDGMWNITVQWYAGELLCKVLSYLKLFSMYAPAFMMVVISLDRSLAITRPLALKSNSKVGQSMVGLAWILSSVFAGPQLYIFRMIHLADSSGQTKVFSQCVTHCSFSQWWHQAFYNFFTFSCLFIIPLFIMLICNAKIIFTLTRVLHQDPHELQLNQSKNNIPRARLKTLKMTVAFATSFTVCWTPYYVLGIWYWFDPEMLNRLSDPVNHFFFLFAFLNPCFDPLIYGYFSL
Sequence of KiSS-1 receptor (Homo sapiens) (Q969F8 whole entry, looked up): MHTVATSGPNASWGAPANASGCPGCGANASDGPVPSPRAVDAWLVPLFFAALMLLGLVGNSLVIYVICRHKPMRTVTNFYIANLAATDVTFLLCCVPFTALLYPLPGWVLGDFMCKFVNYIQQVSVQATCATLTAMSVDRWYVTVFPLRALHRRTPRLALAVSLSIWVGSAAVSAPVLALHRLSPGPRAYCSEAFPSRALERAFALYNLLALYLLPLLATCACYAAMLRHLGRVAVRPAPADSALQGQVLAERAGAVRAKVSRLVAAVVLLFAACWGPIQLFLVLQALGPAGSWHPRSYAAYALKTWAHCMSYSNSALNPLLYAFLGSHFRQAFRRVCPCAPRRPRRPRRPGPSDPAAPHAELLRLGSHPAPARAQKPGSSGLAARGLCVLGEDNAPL
Sequence of Beta-2 adrenergic receptor (Homo sapiens) (P07550 whole entry, looked up): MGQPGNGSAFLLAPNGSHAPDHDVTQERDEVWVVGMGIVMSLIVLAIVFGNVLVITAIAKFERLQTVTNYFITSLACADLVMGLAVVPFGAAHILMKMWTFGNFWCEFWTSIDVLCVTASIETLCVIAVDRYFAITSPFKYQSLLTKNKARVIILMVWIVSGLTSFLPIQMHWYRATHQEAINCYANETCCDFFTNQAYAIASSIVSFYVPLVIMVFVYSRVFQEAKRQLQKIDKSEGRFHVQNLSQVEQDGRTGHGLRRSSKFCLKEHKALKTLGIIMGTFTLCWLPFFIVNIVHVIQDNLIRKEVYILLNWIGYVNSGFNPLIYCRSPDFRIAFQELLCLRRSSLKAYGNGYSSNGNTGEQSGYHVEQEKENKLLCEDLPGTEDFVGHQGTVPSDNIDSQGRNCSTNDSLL
Sequence of D(2) dopamine receptor (Homo sapiens) (P14416 whole entry, looked up): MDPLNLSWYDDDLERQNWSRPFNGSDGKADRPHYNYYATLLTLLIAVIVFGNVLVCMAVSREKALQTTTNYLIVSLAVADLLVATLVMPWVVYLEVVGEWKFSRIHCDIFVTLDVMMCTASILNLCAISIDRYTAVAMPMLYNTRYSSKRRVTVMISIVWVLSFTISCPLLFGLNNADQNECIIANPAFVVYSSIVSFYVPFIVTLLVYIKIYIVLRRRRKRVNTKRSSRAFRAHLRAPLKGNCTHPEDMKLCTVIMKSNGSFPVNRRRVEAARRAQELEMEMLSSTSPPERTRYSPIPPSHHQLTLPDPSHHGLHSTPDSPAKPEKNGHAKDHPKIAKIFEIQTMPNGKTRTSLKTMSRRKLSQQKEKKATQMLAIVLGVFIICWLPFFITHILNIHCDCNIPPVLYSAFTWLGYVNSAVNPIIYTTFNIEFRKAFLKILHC

`CC(C)=CCC/C(C)=C/C#N`: the Potency entry in [1], in test [2], in [3], in test [4], in test [5] and in test [6] was “inactive” in each case. Further, the Potency entry in test [7], in test [8], in test [9], in test [10], in [11] and in [12] was “inactive” throughout. In addition, the Potency result in [13], in test [14], in test [15], in test [16], in test [17] and in test [18] was “inactive” each time. In [19], the Potency result was “inactive”.
Turning to `C=COCCOCCOCCOC=C`, the Potency result in test [1], in [2], in test [3], in test [4], in test [5] and in [6] was “inactive” in each case. The Potency entry in test [7], in test [8], in test [9], in test [10], in test [11] and in test [12] was “inactive” in each case. In addition, the Potency result in [13], in [14], in test [15], in test [16], in [17] and in [18] was “inactive” each time. The Potency entry in [19] and in test [20] was “inactive” in each case.
Turning to `CCCc1ccccc1`, the Potency result in [1], in test [2], in [3], in [4], in test [5] and in test [6] was “inactive” each time. The Potency entry in [7], in test [8], in [9], in test [10], in test [11] and in [12] was “inactive” in each case. For the same compound, the Potency result in test [13], in [14], in [15], in [16], in test [17] and in test [18] was “inactive” throughout. For the same compound, the Potency result in [19] and in test [20] was “inactive” in each case.
For the compound `CC1CCC(C(C)(C)O)CC1` (stereo unspecified), the Potency result in test [1], in test [2], in [3], in test [4], in test [5] and in [6] was “inactive” in each case. Also, the Potency entry in [7], in test [8], in [9], in test [10], in test [11] and in test [12] was “inactive” each time. The Potency entry in test [13], in test [14], in test [15], in test [16], in test [17] and in [18] was “inactive” throughout. The Potency result in test [19] and in test [20] was “inactive” in each case.
For the compound `CC1=CC[C@H](CC=O)C1(C)C`, the Potency result in [1], in test [2], in test [3], in [4], in test [5] and in [6] was “inactive” throughout. Besides, the Potency entry in test [7], in test [8], in test [9], in test [10], in test [11] and in test [12] was “inactive” throughout. Moreover, the Potency result in test [13], in test [14], in test [15], in [16], in [17] and in test [18] was “inactive” throughout. In addition, the Potency result in [19] is “inactive”.
`O=c1[nH][nH]c(=O)c2cc([N+](=O)[O-])ccc12`: the Potency entry in test [1], in test [2], in [3], in [4], in test [5] and in [6] was “inactive” each time. For the same compound, the Potency result in [7], in [8], in test [9], in [10], in test [11] and in [12] was “inactive” throughout. Moreover, the Potency result in test [13], in test [14], in [15], in test [16], in test [17] and in [18] was “inactive” in each case. In addition, the Potency entry in test [19] and in test [20] was “inactive” throughout.
Take `Cc1cc(C)c(S(=O)(=O)O)cc1N=Nc1cc(S(=O)(=O)O)c2ccccc2c1O`: the Potency in test [1] is 30.6 µM (active). Also, the Potency result in test [2], in test [3], in test [4], in test [5], in test [6] and in [7] was “inactive” each time. Also, the Potency entry in test [8], in [9], in [10], in test [11], in test [12] and in test [13] was “inactive” throughout. For the same compound, the Potency entry in [14], in [15], in [16], in test [17] and in [18] was “inactive” each time.
